# Laboratory results taken from the supplement of paper PMC12350171.
# Structures can show the parent of a compound that is named as a salt. Values without a mark were called inactive.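 How the source made its calls: active = AUC significantly below DMSO controls by Student t-fit with adjusted P under 0.01; inactive = not significantly reduced.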
# System: Haemophilus parainfluenzae
# Assay: growth AUC normalised to DMSO control (fraction of control); higher = less growth inhibition, active = hit call of the paper
# Conditions: 20 µM
# Outline: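 Pathogens passaged twice anaerobically were inoculated at a starting OD578 of 0.01 into pre-reduced mGAM plates with drug at 20 μM and 1% DMSO, sealed with breathable membranes. Haemophilus parainfluenzae medium was supplemented with hemin and NAD. OD578 was read hourly for 24 h, with three biological replicates. Growth-curve AUC was computed by the trapezoidal rule up to the exponential-to-stationary transition and normalised to DMSO controls on the same plate.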
row,Structure (SMILES),growth AUC normalised to DMSO control
1,O=c1cc(-c2ccc(O)c(O)c2)oc2cc(O)cc(O)c12 [Luteolin],1.02
2,Clc1ccc2c(c1)C(N1CCNCC1)=Nc1ccccc1O2 [Amoxapine],0.963
3,c1cnc(N2CCN(Cc3ccc4c(c3)OCO4)CC2)nc1 [Piribedil],1.02
4,CCN(CC)CCNc1ccc(CO)c2sc3ccccc3c(=O)c12 [Hycanthone],0.986
5,CC(COc1ccccc1)N(CCCl)Cc1ccccc1 (configuration not stated) [Phenoxybenzamine hydrochloride],1.01
6,C[C@]12C=CC(=O)C=C1CC[C@@H]1[C@@H]2[C@@H](O)C[C@@]2(C)[C@H]1CC[C@]2(O)C(=O)CO [Prednisolone],0.935
7,CN(C)CCCN1c2ccccc2CCc2ccc(Cl)cc21 [Clomipramine hydrochloride],0.922
8,Nc1ccn([C@@H]2O[C@H](CO)[C@@H](O)C2(F)F)c(=O)n1 [Gemcitabine],1.1
9,N=C(N)NCc1cccc(I)c1 [Iobenguane sulfate],1.02
10,CCCCNC(=O)NS(=O)(=O)c1ccc(C)cc1 [Tolbutamide],0.99
11,CN/C(=N\CCSCc1nc[nH]c1C)NC#N [Cimetidine],0.993
12,CCOC(=O)C1=C(C)NC(C)=C(C(=O)OC)C1c1cccc(Cl)c1Cl (configuration not stated) [Felodipine],0.863
13,Clc1ccc(C(Cn2ccnc2)OCc2ccsc2Cl)c(Cl)c1 (configuration not stated) [Tioconazole],0.934
14,Cc1ccc(NC(=O)c2ccc(CN3CCN(C)CC3)cc2)cc1Nc1nccc(-c2cccnc2)n1 [Imatinib],1.09
15,Oc1c(I)cc(Cl)c2cccnc12 [Clioquinol],1.03
16,CN(C)CCCOc1nn(Cc2ccccc2)c2ccccc12 [Benzydamine hydrochloride],0.964

row,Structure (SMILES),growth AUC normalised to DMSO control
1,Nc1ccc(S(=O)(=O)Nc2ccnn2-c2ccccc2)cc1 [Sulfaphenazole],0.925
2,C[C@@H](c1ncncc1F)[C@](O)(Cn1cncn1)c1ccc(F)cc1F [Voriconazole],0.977
3,Nc1ccn([C@@H]2O[C@H](CO)[C@@H](O)[C@@H]2O)c(=O)n1 [Cytarabine],0.999
4,COc1ccc2[nH]c([S+]([O-])Cc3ncc(C)c(OC)c3C)nc2n1 (configuration not stated) [Tenatoprazole],0.978
5,COc1ccc2[nH]c([S+]([O-])Cc3ncc(C)c(OC)c3C)nc2c1 (configuration not stated) [Omeprazole],0.919
6,CCCN(CCC)S(=O)(=O)c1ccc(C(=O)O)cc1 [Probenecid],1.02
7,Cc1cc(NC(=O)C2=C(O)c3ccccc3S(=O)(=O)N2C)no1 [Isoxicam],0.991
8,Cc1ccc(S(=O)(=O)NC(=O)NN2CC3CCCC3C2)cc1 (configuration not stated) [Gliclazide],0.996
9,CC(=O)NCCCS(=O)(=O)O [Acamprosate calcium],0.988
10,COc1ccc(CC(C)NCC(O)c2ccc(O)c(NC=O)c2)cc1 (configuration not stated) [Formoterol fumarate],1.09
11,CC(C)Cn1cnc2c(N)nc3ccccc3c21 [Imiquimod],1.08
12,COC(=O)Nc1nc2ccc(SC(C)C)cc2[nH]1 [Methiazole],1.05
13,Clc1cc(Cl)c(OCC#CI)cc1Cl [Haloprogin],0.992
14,CNC(C)CCC=C(C)C (configuration not stated) [Isometheptene mucate],0.97
15,Nc1ccc(S(=O)(=O)NC(=O)c2ccccc2)cc1 [Sulfabenzamide],1.1
16,CC[C@H](C)[C@H]1O[C@]2(C=C[C@@H]1C)C[C@@H]1C[C@@H](C/C=C(\C)[C@@H](O[C@H]3C[C@H](OC)[C@@H](O[C@H]4C[C@H](OC)[C@@H](O)[C@H](C)O4)[C@H](C)O3)[C@@H](C)/C=C/C=C3\CO[C@@H]4[C@H](O)C(C)=C[C@@H](C(=O)O1)[C@]34O)O2.CO[C@H]1C[C@H](O[C@H]2[C@H](C)O[C@@H](O[C@@H]3/C(C)=C/C[C@@H]4C[C@@H](C[C@]5(C=C[C@H](C)[C@@H](C(C)C)O5)O4)OC(=O)[C@@H]4C=C(C)[C@@H](O)[C@H]5OC/C(=C\C=C\[C@@H]3C)[C@]54O)C[C@@H]2OC)O[C@@H](C)[C@@H]1O [Avermectin B1],0.997
